The list is not random: actives were taken first. Their share in the collection is about 1.8%.
p53ts 39C kill – kills p53ts cells at the nonpermissive temperature; H1299-p53A138V viability at 39C, ATP luminescence, 24 h; Potency, µM (doses to about 46.1 µM), inactives show at the highest dose activity change, negative = cell killing, most hits filed as cytotoxic; 130,000 tested, 1.5% active; note: % is set by controls: 0 for no effect and ±100 for the full control effect; nearly all actives have a fitted effect of over 55% in size
p53ts 32C kill – p53ts cell cytotoxicity, permissive temperature; H1299-p53A138V at 32C, ATP luminescence viability, 24 h; Potency, µM (series often up to 46.1 µM), for inactives: top-dose activity change, negative = cytotoxicity, usual class: cytotoxic; 130,000 tested, 0.93% active;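 note: 0% = DMSO and -100% = full killing by reference compound; nearly all actives have a fitted effect of over 55% in size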
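Cells: H1299 p53ts (A138V), 600/well, pre-incubated 16–30 h at 37C. Cpd up to 46 uM, 24 h, 32C. Readout: ATPlite luminescence, 20 min RT. Normalization: DMSO vs tamoxifen 100 uM. AC50 by Hill equation.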
Imprint erasure – induces erasure of genomic imprints in mouse ES cells | Potency, µM (doses to about 60.7 µM), for inactives: top-dose activity change, positive = activation, usual class: activators | mouse ES Peg3-LacZ reporter, beta-gal luminescence, 40 h | 110,000 tested, 0.02% active | AID 1948
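Imprint erasure is scored as LacZ activity from the silenced maternal Peg3 allele in feeder-free female ES cells cultured 40 h with LIF. Luminescence is normalized to in-plate negative controls and fitted to the Hill equation.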
IkB sig inh – IkB pathway inhibition in ABC-DLBCL cells. Potency, µM (titrated, usually from 57.1 µM), without a hit: top-dose IkBa stabilization activation. 110,000 tested, 0.04% active. AID 445. ABC-DLBCL IkBa-CBG/CBR dual luciferase ratio, 4 h; response scale: scaled: untreated 0%, proteasome inhibitor 100%; active = well fitted curve in the direction sought with a large enough effect in the signal ratio, not every such curve was filed as active; inconclusive = small, poorly fitted or top-dose-only effect, or a change in a side signal; the % refers to the signal ratio;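 note: the direction sought is a rising ratio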
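Curves were fitted separately to fusion (green), unfused (red) and ratio luminescence, then classed by r2, magnitude and activity. Cells: OCI-Ly3, 4 h compound plus doxycycline at 37C; 10 uM MG-132 defined full response.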
* marks the source's active call; other numbers are inactive results; ? = inconclusive; . = no result given; ! = not active in a repeat; [ ] = dose if it differs, or a comment. Unless noted, calls come from the whole dose curve; as a rule, active = well fitted curve in the direction sought with a large enough effect; inconclusive = small, poorly fitted or top-dose-only effect, or another doubt; inactive = no such curve, though single readings can be large; an effect the other way counts as inactive or inconclusive. Potency is the fitted concentration of half-maximal effect.

SMILES | p53ts 39C kill | p53ts 32C kill | Imprint erasure | IkB sig inh
Cc1ccc2nc(/C(C#N)=N/O)[nH]c2c1 | ? | 7.9µM* | -14% | ?
CCCCOc1ccc(C(C)NC(=O)CN2C(=O)CSc3ccc(S(=O)(=O)N4CCOCC4)cc32)cc1 (configuration not stated) | -29% | -20% | -19%[10.9 µM] | ?
COc1cccc(NC(=O)CSc2nnc(-c3cccc(OC)c3)o2)c1 | 10µM* | 13µM* | -42%[10.9 µM] | ?
COc1ccc(CCN2CCC(CNC(=O)c3cnn(-c4cccc(Cl)c4)c3C3CCN(C(=O)OC(C)(C)C)CC3)CC2)cc1 | ? | ? | -3%[10.9 µM] | ?
O=C1C2CCCN2C(c2ccccc2F)N1c1ccc(Cl)cc1 (configuration not stated) | -14% | 0% | -31% | 0%
COc1ccccc1-c1nnc(NC(=O)c2ccc(S(=O)(=O)N(C)Cc3ccccc3)cc2)o1 | 13µM* | -2% | -25% | 4%
COC(=O)Cn1c(CN2CCc3ccccc3C2)nc2c1c(=O)n(C)c(=O)n2C | ? | 5µM* | -39% | 2%
CC(C)(C)c1ccc(-c2nc(SCCCOc3ccccc3)n3[nH]c(=O)cc3n2)cc1 | 20µM* | 7% | -4%[10.9 µM] | ?
c1ccc(N2CCN(c3nc4cc5c(cc4s3)OCO5)CC2)cc1 | -4% | -6% | 5% | -3%
COc1ccc(C(=O)NCc2oc(-c3ccccc3)cc2C(=O)O)cc1 | 4% | -5% | 3% | -3%
Cc1cc(C)cc(C(=O)Nc2c3c(nn2-c2ccccc2C)CS(=O)(=O)C3)c1 | -5% | -2% | -5%[10.9 µM] | ?
COc1cccc(NS(=O)(=O)c2cn(C)c(=O)n(C)c2=O)c1 | 13µM* | 7.9µM* | -80% | 4%
C=CCn1c(C)cc(C(=O)COc2ncnc3sccc23)c1C | 7.9µM* | ? | -21% | 0%
COc1ccc(NC(=O)N2CCN(c3cc(-c4noc(C)n4)ccc3C)CC2)c(OC)c1 | -26% | 8% | -12%[10.9 µM] | 1%
Cn1c(NC(=O)c2ccco2)cc(=O)n(C)c1=O | 1% | 1% | 3% | 0%
Cc1ccccc1Nc1nn2c(=O)c3ccc(C(=O)NCc4ccccc4)cc3nc2s1 | -4% | -28% | -17%[10.9 µM] | 0%
O=S(=O)(c1cccc(-c2nc3ccccc3s2)c1)N1CCCC1 | -13% | -5% | -13% | 4%
COc1ccc2noc3c2c1C(=O)c1ccccc1-3 | -15% | 13µM* | -65% | ?
Cc1ccc(NC(=O)CSc2ncc(-c3ccccc3)[nH]2)cc1 | -23% | 8% | -11%[10.9 µM] | ?
Fc1ccc(Cc2cn3cc(-c4ccc(F)cc4)nc3s2)cc1 | 7.9µM* | ? | -13%[10.9 µM] | ?
CC1=C(C(=O)Nc2cc(C)ccc2C)C2(CCCCCC2)OC1=O | . | -1% | . | .
O=C(CCC(=O)c1ccc[nH]1)c1ccc(Cl)cc1 | -14% | -17% | -9% | 7%
COCCn1nnnc1C(c1cc2ccc(C)cc2[nH]c1=O)N(Cc1ccco1)Cc1cccs1 (configuration not stated) | 15% | 12% | 16% | ?
CCOC(=O)c1cnc2c(-c3ccccc3)c(C)nn2c1N | -7% | 8% | 4% | -1%
Cc1c(C(=O)Nc2ccc(F)c(C(F)(F)F)c2)sc2nc(-c3ccccc3)cn12 | -17% | -18% | 5%[10.9 µM] | 4%
SMILES | p53ts 39C kill | p53ts 32C kill | Imprint erasure | IkB sig inh
Cc1c(C(=O)NCc2ccc(F)cc2)sc2nc(-c3ccc(F)cc3)cn12 | -3% | -5% | 5%[10.9 µM] | 4%
O=S1(=O)Nc2c(ccc3cccnc23)-c2ccccc21 | -18% | 16% | -32% | 0.79µM*
Cc1cccc2c1-c1sc(C(=O)NCCCN3CCN(c4ccccc4F)CC3)cc1CO2 | 16µM* | -4% | -19%[10.9 µM] | ?
CCS(=O)(=O)N1CCc2cc(C(=O)Nc3cc(Cl)ccc3C)ccc21 | -4% | -8% | -11%[10.9 µM] | ?
CCC(CC)C(=O)Nc1cc(-c2nc3cccnc3s2)ccc1C | ? | ? | -10%[10.9 µM] | 2%
COc1ccccc1-c1noc(-c2ccncc2)n1 | ? | ? | -81% | 5%
COc1cccc(C(=O)NC2=NCCS2)c1 | ? | 16µM* | -71% | 0%
Cc1ccc(C)c(Cn2c3ccccc3c3cnn(CC(=O)NC(C)CCc4ccccc4)c(=O)c32)c1 (configuration not stated) | 5µM* | -27% | 11%[10.9 µM] | 2%
O=C(Nc1ccccn1)c1ccc2ccccc2n1 | 16µM* | 16µM* | -83% | ?
CSc1ccc2c(c1)N(CCC1CCCCN1C)c1ccccc1S2 (configuration not stated) | 13µM* | . | -32% | .
Cc1c(Cl)cccc1NC(=O)CSc1nc(=O)[nH]c2c1CCC2 | -6% | -6% | 14%[10.9 µM] | ?
Cc1ccc(C)c(CN2CCC(CNC(=O)c3cc4ccc5cccnc5c4[nH]3)CC2)c1 | -17% | -2% | -5%[10.9 µM] | 0%
CCOC(=O)c1cccc(NC(=O)c2cc3ccccn3n2)c1 | 13µM* | 10µM* | -17%[10.9 µM] | ?
CC(=O)N1CCCc2cc(S(=O)(=O)N3CCC(C(=O)N(Cc4ccccc4)C(C)C)CC3)ccc21 | -15% | -6% | -14%[10.9 µM] | 2%
Cn1cc(C(=O)c2ccccc2)cc1-c1nc2ccccc2n1C | -7% | 3% | -13% | ?
COc1ccccc1Cn1cc(C(=O)c2ccc(Cl)cc2)c(=O)c2ccccc21 | 13µM* | ? | -14%[10.9 µM] | ?
CSCCNC(=O)c1ccc(C(C)(C)C)cc1 | ? | 10µM* | -58% | -3%
COc1ccc(C(C)=O)cc1COC(=O)c1c(C)noc1C | -12% | -2% | -13% | 2%
COc1ccc(/C=C/C(=O)Nc2ccc3nc4c(c(Nc5ccccc5OC)c3c2)CCCC4)cc1 | -7% | -8% | -35%[10.9 µM] | ?
Clc1ccc(OCc2nc(-c3ccccn3)no2)c(Br)c1 | 13µM* | 13µM* | -81% | 6%
CC(C)c1ccc(NC(=O)c2csnn2)cc1 | 16µM* | 13µM* | -51% | -2%
COc1c(O)cc2oc3cc(O)c(CC=C(C)C)c(O)c3c(=O)c2c1CC=C(C)C | 32µM* | 10µM*! | -26% | 1%[11.4 µM]
CCc1nnc2c3ccccc3nc(N3CCN(c4cc(Cl)ccc4C)CC3)n12 | 0% | 0% | -3%[10.9 µM] | -1%
CS(=O)(=O)c1ccc(CNC(=O)[C@@H]2C[C@H]2[C@@H](NP(=O)(c2ccccc2)c2ccccc2)c2ccccc2)cc1 | -3% | 29% | 18% | .
COc1ccc2nc(NC(=O)c3nc(SCc4ccc(F)cc4)ncc3Cl)sc2c1 | -11% | 4% | 2%[10.9 µM] | 0%

Screening results deposited in PubChem by National Center for Advancing Translational Sciences (NCATS).
